DT40 TDP1 no CPT: qHTS for Inhibitors of human tyrosyl-DNA phosphodiesterase 1 (TDP1): qHTS in cells in absence of CPT | DT40 Tdp1-/- hTDP1 cells, no CPT, ATP luminescence, 48 h | Potency, µM (titrated, usually from 46.2 µM), most hits filed as inhibitors | 15% of 420,000 active; also: nearly all actives have a fitted effect of over 55% in size
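Growth kinetics read by CellTiter-Glo luminescence after ≥48 hr at 37 °C. Cells: DT40 Tdp1-/- stably carrying human TDP1, 400 per well, compound exposure in the absence of CPT (DMSO vehicle).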
TDP1 inh: qHTS Assay for Inhibitors of Tyrosyl-DNA Phosphodiesterase (TDP1). Tyrosyl-DNA phosphodiesterase 1 (Homo sapiens), Q9NUW8. Potency, µM (top dose mostly 130 µM), most hits filed as inhibitors. 0.28% of 350,000 active. recombinant TDP1, AlphaScreen DNA substrate cleavage; also: nearly all actives have a fitted effect of over 40% in size
Target sequence (Q9NUW8 whole entry, looked up): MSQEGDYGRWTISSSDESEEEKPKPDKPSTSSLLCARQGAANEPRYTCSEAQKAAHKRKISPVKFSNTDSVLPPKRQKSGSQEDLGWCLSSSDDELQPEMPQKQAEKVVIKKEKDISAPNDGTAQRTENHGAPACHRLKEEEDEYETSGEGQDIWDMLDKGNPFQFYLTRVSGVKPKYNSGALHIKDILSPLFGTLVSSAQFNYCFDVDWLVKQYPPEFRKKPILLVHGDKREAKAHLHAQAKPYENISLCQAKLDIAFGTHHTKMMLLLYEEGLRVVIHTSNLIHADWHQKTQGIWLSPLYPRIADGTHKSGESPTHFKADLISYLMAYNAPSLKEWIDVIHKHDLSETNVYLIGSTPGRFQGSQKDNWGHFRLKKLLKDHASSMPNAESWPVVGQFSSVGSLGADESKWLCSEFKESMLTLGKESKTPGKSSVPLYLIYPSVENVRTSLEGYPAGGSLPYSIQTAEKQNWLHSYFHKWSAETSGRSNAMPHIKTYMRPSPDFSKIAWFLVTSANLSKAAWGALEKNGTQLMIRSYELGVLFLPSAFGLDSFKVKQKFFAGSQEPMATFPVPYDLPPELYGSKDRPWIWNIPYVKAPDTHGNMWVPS
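Tdp1 1 nM final; 15 min RT w/ cpd; substrate 15 nM, 5 min; beads 10 ug/ml, 10 min; AlphaScreen read. Neg ctrl: no enzyme.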
HepG2 tox: qHTS for Inhibitors of TGF-b: Cytotox Counterscreen | 0.76% of 410,000 active | HepG2 CAGA-GFP viability, ATP luminescence, 18 h | Potency, µM (titrated, usually from 46.1 µM), most hits filed as cytotoxic
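CellTiter-Glo luminescence gave cytotoxicity after 18 hours at 37 degrees C. The cells were HepG2 CAGA-GFP in 1% FBS DMEM, stimulated with 500 pg/mL TGF-beta after compound addition. %Activity was normalised to no-cell wells (complete cell-killing) and DMSO (no toxicity), and curves were fitted and classified.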
IL1B secr inh: qHTS for Inhibitors of Inflammasome Signaling: IL-1-beta AlphaLISA Primary Screen; THP-1 LPS/ATP IL-1B secretion, AlphaLISA, 16 h; hits give low values; activity change, % at 57.5 µM; 4.7% of 360,000 active; AID 743279, 2014; in the data active = activity change below about -50%; inconclusive = mostly about -30% to -49%
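Secreted IL-1B measured by AlphaLISA bead assay after 16 h compound exposure of THP-1 cells; compounds (final up to 57.5 uM) added 1 h before LPS (250 ng/mL) and ATP (1.25 mM) stimulation; lower signal means less secretion.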
TDP1 cell CPT: qHTS for Inhibitors of human tyrosyl-DNA phosphodiesterase 1 (TDP1): qHTS in cells in presence of CPT | chicken DT40 Tdp1-/-;hTDP1 cells + 20 nM CPT, ATP luminescence, 48 h | 12% of 420,000 active | Potency, µM (doses to about 46.2 µM), actives largely listed as inhibitors; also: nearly all actives have a fitted effect of over 55% in size
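Chicken DT40 Tdp1-/- cells complemented with human TDP1, 400 cells/well, exposed to compounds plus 20 nM camptothecin for at least 48 h at 37 C; viability read as ATP content by CellTiter-Glo luminescence.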
TGFb inhibitor: qHTS for Inhibitors of TGF-b | AID 588855, 2011 | 1.2% of 410,000 active | HepG2 CAGA-GFP TGF-b/SMAD3 reporter, GFP fluorescence, 18 h; TGF-beta stimulated, 500 pg/mL final | Potency, µM (highest dose often 46.1 µM), hits mostly inhibitors; also: nearly all actives have a fitted effect of over 65% in size
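Inhibition was scored as loss of TGF-beta-induced (500 pg/mL final, 18 hours, 37 degrees C) GFP in HEPG2 cells carrying a CAGA-GFP reporter, in DMEM with 1% FBS. Well GFP was summed per cell; Activity was normalised to unstimulated and stimulated DMSO wells, then concentration-response fitting.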
Hits are given with their value; 0 = inactive; ? = inconclusive; - = not tested or not shown; [ ] = dose if it differs, or a comment. Only some compounds are listed: those with a hit (about 19% of all), similar ones and a draw of the others. Unless noted, calls follow the shape of the dose curve; as a rule, active = well fitted curve in the direction sought with a large enough effect; inconclusive = small, poorly fitted or top-dose-only effect, or another doubt; inactive = no such curve, though single readings can be large; an effect the other way counts as inactive or inconclusive.

SMILES	DT40 TDP1 no CPT	TDP1 inh	HepG2 tox	IL1B secr inh	TDP1 cell CPT	TGFb inhibitor
CN(C)C(=O)CN1CCN(C(=O)CCl)CC1	16µM	0	0	0	?	0
COc1ccc(OC)c(NC(=O)c2cnc(Nc3ccccc3OC)c3ccccc23)c1	5.8µM	0	0	0	5.2µM	0
c1ccc2c(c1)CC(N1CCCCC1)c1ccccc1S2 (stereo not drawn)	?	-	0	0	?	0
CC(C)C(=O)Nc1cccc(NC(=O)c2ccc(Cl)cc2Cl)c1	?	0	0	-59	0	0
CC(Oc1ccc(Cl)cc1)C(=O)Nc1ccccc1N1CCOCC1 (stereo not drawn)	21µM	0	0	0	?	0
COc1cc(Br)cc(/C=C/c2ccc3cccc(O)c3n2)c1OC	?	-	0	0	?	0
O=C(/C=C/c1ccc(F)cc1)Nc1ccc(S(=O)(=O)N2CCOCC2)cc1	0	0	0	0	?	0
NCC12CC3CC(C1)CC(c1ccc(Cl)cc1)(C3)C2	6.51µM	0	0	-89.3	6.51µM	?
C/C(=N\OCC(=O)N/N=C/c1ccccc1O)c1cccs1	4.6µM	0	0	0	4.1µM	?
C[C@@H](NC(=O)[C@@H]1Cc2ccccc2CN1)C(=O)NCC1CCCO1 (stereo partly drawn)	0	0	0	0	0	0
COc1ccc(CNC(=O)Cn2ccc3cc(S(=O)(=O)N4CCCCCC4)ccc32)c(OC)c1	?	0	0	-	?	0
CN(CCN(C)c1nc(-c2cccs2)nc2ccccc12)C(=O)OC(C)(C)C	14µM	0	-	-	10µM	-
NC(=NC(=O)c1ccc(Cl)cc1)N1N=CCC1c1ccccc1 (stereo not drawn)	?	0	0	0	0	0
O=C(Nc1ncccn1)c1cc([N+](=O)[O-])cc([N+](=O)[O-])c1	0	0	0	0	0	0
O=C(c1ccc2c(c1)N(Cc1cccc(Cl)c1)C(=O)c1ccccc1S2(=O)=O)N1CCCC1	21µM	0	0	-	23µM	0
C=CC[C@H](CC(=O)NCCO)C(=O)N[C@@H](COC(=O)[C@@H](CC=C)Cc1ccc(F)cc1)Cc1ccccc1	?	0	0	0	21µM	0
Cc1ccc2oc(-c3cc(NC(=O)CC(C)C)ccc3Cl)nc2c1	11.6µM	-	0	-	10.3µM	?
CC(/C=N/NC(=O)c1ccc(Cn2cc([N+](=O)[O-])cn2)o1)=C\c1ccccc1	0	0	0	-52.4	0	0
CCN(CC)c1ccc(/C=C2\CCC(/C=C(/C#N)C(=O)Nc3ccccc3F)=C2N2CCOCC2)cc1	2.3µM	-	0	0	2.1µM	0
CCC(=O)c1ccc(N2CCN(C(=O)COc3ccccc3F)CC2)c(F)c1	13µM	0	0	0	?	0
Cc1ccc(S(=O)(=O)N(Cc2ccccc2)Cc2ccco2)cc1	?	0	0	0	9.2µM	0
Cc1ccc(CNC(=O)CCCn2nc(C)n3c(cc4sccc43)c2=O)cc1	0	0	0	-	0	0
O=C1C(=O)c2ccc(-c3ccccc3)cc2-c2ccccc21	2.59µM	0	2.51µM	-56.9	0.92µM	?
Cc1ccc(OCC(=O)Nc2ccc3c(c2)nc(CCN2CCN(C)CC2)n3C)cc1	?	0	0	0	?	0
Cc1nc2ccccc2n1CC(=O)NCc1ccccc1	12µM	0	0	0	9.2µM	0
SMILES	DT40 TDP1 no CPT	TDP1 inh	HepG2 tox	IL1B secr inh	TDP1 cell CPT	TGFb inhibitor
COCCCNC(=O)C1CCCN(S(C)(=O)=O)C1 (stereo not drawn)	0	0	3.5µM	0	0	0
O=C1SC(c2ccccc2)=C/C1=C\N1CCCCC1	0	0	0	0	0	0
CCCN(C(=O)c1ccc(OCC(C)C)cc1)c1c(N)n(Cc2ccccc2)c(=O)[nH]c1=O	0	0	0	0	0	0
COc1ccc2c(c1)c1c(c(=O)n(Cc3ccccc3)c(=O)n1CC(=O)Nc1ccccc1OC)n2C	0	0	0	-	0	0
COc1ccccc1-c1nc(SCC(=O)c2ccc(Cl)cc2)n[nH]1	0	0	0	-	0	0
COC(=O)c1ccccc1-c1cc(C)cc2c1OC(CNC(=O)c1cc(C)on1)C2 (stereo not drawn)	?	-	-	-	0[9.04 µM]	-
O=C(COc1cccc2cccnc12)N/N=C/c1cccn1-c1ccc(F)cc1	?	-	0	-89	?	0
O=S(=O)(NCC(c1cccnc1)N1CCN(Cc2ccccc2)CC1)c1cc(F)ccc1F (stereo not drawn)	0	0	0	0	?	0
CCOc1ccc2[nH]c3c(N4CCC5(CC4)OCCO5)ncnc3c2c1	23µM	0	0	?	23µM	0
CCOc1ccc(C(c2c(O)cc(C)n(Cc3ccco3)c2=O)N2CCN(c3ccccc3)CC2)cc1 (stereo not drawn)	?	0	0	-	?	0
N=c1sccn1CC(=O)Nc1ccc(Cl)cc1[N+](=O)[O-]	?	0	0	0	0	0
COc1cccc(CN(C)C(=O)c2cc(COc3c(F)cccc3F)on2)c1	0	0	0	0	0	0
C=CCn1c(SCC(=O)c2ccc(O)c(O)c2)nnc1-c1cccc(C)c1	18µM	0	0	0	16µM	0
O=C(CNC1CCCCC1)Nc1ccc(Cl)cc1	0	-	0	0	0	0
COc1ccc(Oc2c(C)oc3c(CN4CCOCC4)c(O)ccc3c2=O)cc1	0	0	0	0	0	0
Cc1ccc(OCCOC(=O)c2cc(S(=O)(=O)N3CCCCC3)ccc2N2CCOCC2)cc1	13µM	0	0	0	16µM	?
O=S(=O)(Nc1ccc(Cl)cc1NS(=O)(=O)c1ccccc1)c1ccccc1	?	-	0	0	?	?
COc1ccc(C)cc1NC(=O)Nc1cc(C(=O)NCc2ccc(C)cc2)ccc1N1CCCC1	?	0	0	-	?	0
Cc1c(C(=O)NCc2ccc(N(C)C)cc2)oc2c1-c1nn(Cc3cccc(Cl)c3)cc1CC2	?	0	0	-	?	0

Bioassay records as filed in PubChem BioAssay.
